Hit rate of the full screen: of about 1,300 compounds, about 270 (21%) were called active. How the calls were made is not given here. The list is a sample of the results. Results with a measured potency or affinity are listed apart.

The assay is described as follows: SK-MEL-5 parental cell viability loss, dose response, orthogonal assay for MITF inhibitor project, CellTiter-Glo, cherry-picked, set 3 (AID 493240). The following applies: SK-MEL-5 viability, ATP luminescence (CellTiter-Glo), 24 h; series mostly up to 35 µM; activity change, negative = viability loss: at the top concentration. (ATP-based viability assays read luminescence as a measure of living cells.)
In the case of `CCN(CC)Cc1c(O)ccc2c1O/C(=C\C=C\c1ccccc1)C2=O`, the “activity change, negative = viability loss” value is -2.2% (inactive).
In the case of `Cc1cc(/C=C(\C#N)C(=O)O)c(C)n1CC(C)C`, the “activity change, negative = viability loss” value is 12.1% (inactive).
Take `CN(C)c1ccc(/C=N\NC(=O)c2cccc3cc[nH]c23)cc1`: the “activity change, negative = viability loss” value was 7.77% (inactive).
Turning to `Cc1ccc(-c2nc(C#N)c(NCc3ccco3)o2)cc1`, the “activity change, negative = viability loss” value was -10% (inactive).
Consider `Cc1ccccc1OCC(=O)Nc1cccc(C(=O)O)c1`, for which the “activity change, negative = viability loss” value is -8.49% (inactive).
For the compound `O=C(Nc1ccc2oc(-c3cccnc3)nc2c1)c1ccc([N+](=O)[O-])o1`, the “activity change, negative = viability loss” value was -13.7% (inactive).
Consider `COc1ccccc1/C=C/C=N/NC(=O)c1cccs1`, for which the “activity change, negative = viability loss” value was 2.03% (inactive).
Consider `Cc1cc(NC(=O)c2ccc([N+](=O)[O-])o2)ccc1NC(=O)c1ccco1`, for which the “activity change, negative = viability loss” value is -34.3% (inactive).
Regarding `CC(C)c1ccc(/C=C2\SC(=S)N(CCC(=O)N3CCCCC3CCO)C2=O)cc1` (centres undefined), the “activity change, negative = viability loss” value was -2.33% (inactive).
With `CN(C)S(=O)(=O)c1cccc(NC(=O)CSc2nc3c(cc2C#N)C(=O)CC(C)(C)C3)c1`, the “activity change, negative = viability loss” value was -14.6% (inactive).
As for `O=C(CCC(=O)c1ccc[nH]1)c1ccc(Cl)cc1`, the “activity change, negative = viability loss” value is -5.44% (inactive).
`CCOC(=O)N1CCN(C(=O)c2ccc(Cn3c(=S)[nH]c4ccc(Br)cc4c3=O)cc2)CC1`: the “activity change, negative = viability loss” value is -37% (inactive).
Regarding `C=CCNc1nc(-c2ccccn2)nnc1-c1ccccc1`, the “activity change, negative = viability loss” value was -21.7% (inactive).
Then `Cc1cc(C)c2nc3nc(C)cc(C)c3c(N)c2c1`, with -25.4% (inactive); and `N#C/C(=C\C=C\c1ccccc1[N+](=O)[O-])C(=O)NCc1ccccc1`, with -18.2% (inactive); and `Cc1cc(Cl)ccc1OCCCC(=O)N1CCOCC1`, with -12% (inactive).
As to `Cc1cccc(N(O)C(=O)Nc2cccc(Cl)c2)c1`, the “activity change, negative = viability loss” value is -4.38% (inactive).
Consider `Nc1c(-c2ccccc2)cnc2c(-c3ccccc3)cnn12`, for which the “activity change, negative = viability loss” value was -13.3% (inactive).
Take `CC(=O)c1ccc(Sc2nnnn2-c2ccccc2)c([N+](=O)[O-])c1`: the “activity change, negative = viability loss” value was -8.68% (inactive).
As for `Cc1ccc(-c2noc(-c3ccno3)n2)cc1`, the “activity change, negative = viability loss” value is -0.841% (inactive).
Then `Cc1cc(-n2c(C)cc(C(=O)CCl)c2C)no1`, with -18.2% (inactive); and `Cc1ccc(OCCCCN2CCCCC2)c(Br)c1`, with -4.91% (inactive); and `Clc1ccccc1CSc1nnc(-c2ccncc2)o1`, with -11.6% (inactive).
In the case of `c1ccc(C[n+]2cccc3c4ccccc4ccc32)cc1`, the “activity change, negative = viability loss” value is -37.1% (inactive).
Then `CS(=O)(=O)c1ccc2nc(NC(=O)c3ccccc3)sc2c1`, with -12.4% (inactive).
On to `CC1(C)Cc2c(sc(NC(=O)c3ccc4ncsc4c3)c2C(N)=O)C(C)(C)N1`, for which the “activity change, negative = viability loss” value was -34.2% (inactive).
Take `CCCN(CCC)C1=CC(=[N+]2CCCC2)CC(C)(C)C1`: the “activity change, negative = viability loss” value is -30.5% (inactive).
`Cc1nc(Sc2nnnn2C)c2c3c(sc2n1)CCC3`: the “activity change, negative = viability loss” value is -24.1% (inactive).
Regarding `COC(=O)c1ccc(-n2c(C)cc(C(=O)CCl)c2C)cc1`, the “activity change, negative = viability loss” value was -49.6% (inactive).
Under `Cc1ccc2c(c1)COc1c3ccc(C(=O)O)cc3nn1-2` stands -36.1% (inactive); under `Nc1ccc(-c2cc3ccccc3c(=O)o2)cc1`, -23.3% (inactive).
As for `Nc1c(-c2ccc(Cl)cc2)nnn1-c1ccccc1`, the “activity change, negative = viability loss” value was -10.9% (inactive).
With `Cc1ccc(NC(=O)c2cc(N3C(=O)C=CC3=O)ccc2N2CCOCC2)cc1`, the “activity change, negative = viability loss” value is -28.6% (inactive).
With `COc1cc(OC)cc(-c2oc(=O)c3cc(OC)c(OC)cc3c2C(F)(F)F)c1`, the “activity change, negative = viability loss” value was 5.28% (inactive).
As for `O=C1c2ccccc2CN1c1ccccc1`, the “activity change, negative = viability loss” value is -2.83% (inactive).
As to `Cn1c(/C=C/c2cccc([N+](=O)[O-])c2)c([N+](=O)[O-])c(=O)n(C)c1=O`, the “activity change, negative = viability loss” value is -4.42% (inactive).
Then `O=C(O)c1cccc(NC(=O)c2cccc(NC(=O)C3CCCO3)c2)c1` (centres undefined), with -11.9% (inactive); and `Oc1cc(NCCN2CCOCC2)cc2cccnc12`, with -56.1% (inactive).
As to `N#Cc1nc(/C=C/c2ccccc2)oc1NCCCN1CCOCC1`, the “activity change, negative = viability loss” value was -14.3% (inactive).
Consider `CC(C)(C)c1cc(NCCCn2ccnc2)n2ncc(-c3ccccc3)c2n1`, for which the “activity change, negative = viability loss” value was -5.35% (inactive).
In the case of `O=c1c(Cl)c(Cl)cnn1Cc1ccc(F)cc1`, the “activity change, negative = viability loss” value is 2.13% (inactive).
In the case of `Cc1c(NC(=O)C(C)OC(=O)c2ccc([N+](=O)[O-])s2)c(=O)n(-c2ccccc2)n1C` (centres undefined), the “activity change, negative = viability loss” value was 6.54% (inactive).
Take `Cc1cc(Sc2ncnc(N)c2[N+](=O)[O-])ncn1`: the “activity change, negative = viability loss” value was -23.4% (inactive).
Under `Fc1cccc(Cl)c1CSc1nnc(-c2ccncc2)o1` stands 12.6% (inactive); under `Cc1ccc(OCC(=O)Nc2ccccc2F)cc1`, 4.09% (inactive).
On to `CN(CCC#N)C(=O)COC(=O)c1ccccc1C(=O)c1ccc(Cl)c([N+](=O)[O-])c1`, for which the “activity change, negative = viability loss” value is -14.9% (inactive).
For `CCOC(=O)N1C(=O)[C@](CC)(c2ccccc2)N1C(=O)OCC`, the “activity change, negative = viability loss” value is -16.8% (inactive).
Turning to `CC(C)C(=O)Nc1cccc(NC(=O)c2cc3ccccc3o2)c1`, the “activity change, negative = viability loss” value was -5.61% (inactive).
For the compound `Cc1ccc(NC(=O)c2cc3ccccc3oc2=O)cc1S(=O)(=O)N(C)C`, the “activity change, negative = viability loss” value is -2.98% (inactive).
As for `Cc1ccc(S(=O)(=O)Nc2cccc3cccnc23)cc1`, the “activity change, negative = viability loss” value was 12.9% (inactive).
Then `COc1ccc(N/N=C/c2c(C(=O)O)ccc3ccccc23)cc1`, with -18.1% (inactive); and `CC1C/C(=C\c2cccnc2)C(=O)/C(=C/c2cccnc2)C1` (centres undefined), with -9.76% (inactive); and `C=C1C(=O)C=C[C@]2(C)C[C@@H]3OC(=O)[C@](C)(O)[C@H]3C[C@@H]12`, with -25.9% (inactive).
Then `Cc1ccc2nc(NC(=O)c3ccc(Br)o3)sc2c1`, with -6.22% (inactive); and `CC(C)C(NC(=O)OCc1ccccc1)C(=O)OCC(=O)N1CCCCC1` (centres undefined), with 11.4% (inactive); and `CCOC(=O)c1ccc(NC(=O)c2nc(S(=O)(=O)Cc3ccccc3)ncc2Cl)cc1`, with -33.5% (inactive).
For `CCOC(=O)c1ccc(NC(=O)Cc2cccs2)cc1`, the “activity change, negative = viability loss” value is -5.41% (inactive).
Consider `CCc1ccc(Nc2nc(C)cc(C)n2)cc1`, for which the “activity change, negative = viability loss” value is -4.01% (inactive).
Under `Cc1cc(O)ccc1Nc1nc(-c2cccnc2)cs1` stands -1.37% (inactive).
For the compound `Cc1c(C#N)c(O)n(CCO)c(=O)c1N=Nc1ccc2c(c1)COC2=O`, the “activity change, negative = viability loss” value is -30.3% (inactive).
As for `N#Cc1cnc2sc3ccccc3n2c1=N`, the “activity change, negative = viability loss” value was -13.4% (inactive).
On to `O=C(NCCSc1ccccc1)c1ccccc1F`, for which the “activity change, negative = viability loss” value was -5.63% (inactive).
Take `COCn1c(COc2ccccc2)nc2ccccc21`: the “activity change, negative = viability loss” value was -33.2% (inactive).
For `O=C(N/N=C/c1cccc(Oc2ccc([N+](=O)[O-])cc2[N+](=O)[O-])c1)c1cncc(Br)c1`, the “activity change, negative = viability loss” value was -16% (inactive).
On to `CN(C)c1ccc(NC(=O)Nc2ccc3c(c2)nnn3C)cc1`, for which the “activity change, negative = viability loss” value is 6.96% (inactive).
Regarding `CC1Cc2ccccc2N1C(=O)c1ccc(Br)o1` (centres undefined), the “activity change, negative = viability loss” value was -35.6% (inactive).
With `O=C(c1cc2ccccc2oc1=O)N1CCN(c2ncccn2)CC1`, the “activity change, negative = viability loss” value is -6.63% (inactive).
For the compound `Cc1ccc(OCC(=O)Nc2cccc(C)n2)c(C)c1`, the “activity change, negative = viability loss” value was 11.2% (inactive).
Consider `CN(c1cccc(NC(=O)COc2ccc(Cl)cc2Cl)c1)S(C)(=O)=O`, for which the “activity change, negative = viability loss” value is -2.24% (inactive).
With `CCOc1ccccc1-c1nc(-c2ccc(C)nc2OC)no1`, the “activity change, negative = viability loss” value was -0.189% (inactive).
On to `C=CCNC(=O)c1ccc2nc(Cc3ccc(OC)cc3)oc2c1`, for which the “activity change, negative = viability loss” value is 1.33% (inactive).
On to `O=C(Nc1nc2cc3c(cc2s1)OCO3)C1=COCCO1`, for which the “activity change, negative = viability loss” value was -32.8% (inactive).
Then `O=C(/C=C/c1ccc(Cl)cc1)c1ccc([N+](=O)[O-])o1`, with -38.6% (inactive); and `CCOCCCNC(=O)/C(C#N)=C/c1ccc(Cl)c([N+](=O)[O-])c1`, with -34.9% (inactive).
For `Cc1nc2cc(NC(=O)Nc3cccc([N+](=O)[O-])c3)ccc2n1C`, the “activity change, negative = viability loss” value is -6.54% (inactive).
Consider `O=C(Cc1ccccc1)Nc1ccc(NC(=O)c2ccco2)nc1`, for which the “activity change, negative = viability loss” value was -8.09% (inactive).
For `CN(C)/C=N/c1ncc(C(=O)c2ccccc2)s1`, the “activity change, negative = viability loss” value is -12.3% (inactive).
For `C=C1C(=O)O[C@@]23[C@H]1CC[C@@H](C)[C@@H]2CC[C@@]1(C)O[C@@H]31`, the “activity change, negative = viability loss” value is 6.52% (inactive).
With `COc1ccc2oc3ccc(OC)cc3c(=O)c2c1`, the “activity change, negative = viability loss” value was -16.6% (inactive).

For the origin of these results see PubChem BioAssay AID493240 (Broad Institute, 2011).
